This note sets out measurements from publication PMC8384837, “Expanding the binding specificity for RNA recognition by a PUF domain”.

Numbering of substitutions follows the chain as printed.

What all share (test): yeast three-hybrid, YBZ-1, SC-Leu-His + 0.5 mM 3-AT, 4 days
Conditions in all cases: tags: N-Gal4 AD-HA kept; label: inside an RPR1-promoter hybrid RNA with tandem MS2 sites; ssRNA

The target in one assay is PUM1 PUF domain R2-PYE (Homo sapiens, UniProt Q14671 828-1176, N899P;Q903E). The essentials: (§1)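 The interaction score is the log change in variant frequency from input to selection. Scores were computed in log2 with a pseudocount of 1 for absent variants, using Illumina sequencing of PCR-amplified repeat regions. The input came from four days on SC-Leu and the selection from four days on SC-Leu-His + 0.5 mM 3-AT. The cells were strain YBZ-1 (LexA–MS2 coat fusion, HIS3 reporter) co-expressing Pumilio-1 PUF domain libraries and matching RNA elements from a centromeric plasmid.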

The target of a further assay is PUM1 PUF domain R5-KSG (Homo sapiens, UniProt Q14671 828-1176, C1007K;R1008S;Q1011G). A digest of the protocol:
as §1

The target of the next assay is T1, PUM1 PUF domain R6-QHR (Homo sapiens, UniProt Q14671 828-1176, N1043Q;Y1044H;Q1047R).
T1 sequence: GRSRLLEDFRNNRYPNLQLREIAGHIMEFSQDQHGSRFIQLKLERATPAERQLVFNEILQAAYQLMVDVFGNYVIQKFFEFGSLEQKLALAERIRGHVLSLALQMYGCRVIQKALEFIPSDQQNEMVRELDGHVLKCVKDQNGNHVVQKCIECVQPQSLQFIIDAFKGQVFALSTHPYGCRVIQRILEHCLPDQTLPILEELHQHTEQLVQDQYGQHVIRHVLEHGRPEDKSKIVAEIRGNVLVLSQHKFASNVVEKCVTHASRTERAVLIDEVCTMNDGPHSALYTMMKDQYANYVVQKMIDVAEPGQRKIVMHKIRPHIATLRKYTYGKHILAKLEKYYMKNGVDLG
A digest of the protocol:
as §1

A further assay deals with T2, PUM1 PUF domain R6-FWK (Homo sapiens, UniProt Q14671 828-1176, N1043F;Y1044W;Q1047K).
T2 sequence: T1 sequence with Q216F, H217W, R220K
A digest of the protocol:
as §1

Another assay has as its target T3, PUM1 PUF domain R6-QWR (Homo sapiens, UniProt Q14671 828-1176, N1043Q;Y1044W;Q1047R).
T3 sequence: T1 sequence with H217W
A digest of the protocol:
as §1

A further assay concerns the target PUM1 PUF domain R8-KRS (Homo sapiens, UniProt Q14671 828-1176, N1122K;Y1123R;Q1126S). A digest of the protocol: as §1
For the next assay, the target named is PUM1 PUF domain R7-RWP (Homo sapiens, UniProt Q14671 828-1176, S1079R;N1080W;E1083P). The essentials:
as §1

On to “GGCUAGAACUAGUGGAUCCCCCGGCGCCCGGCGGCUCGAGCCCGGGUAAGUGUAAAAAGUCUGCAUGCCGCCGGGCGCCAUGCCUGCAGGUCGACUCUAGAAAACAUG”, for which the binding signal with PUM1 PUF domain R2-PYE is 5.7 log2 enrichment (interaction score).
As to “GGCUAGAACUAGUGGAUCCCCCGGCGCCCGGCGGCUCGAGCCCGGGUAAGUGUCAAUAGUCUGCAUGCCGCCGGGCGCCAUGCCUGCAGGUCGACUCUAGAAAACAUG”, the binding signal with PUM1 PUF domain R5-KSG was 3.24 log2 enrichment (interaction score).
In the case of “GGCUAGAACUAGUGGAUCCCCCGGCGCCCGGCGGCUCGAGCCCGGGUAAGUGUUAAUAGUCUGCAUGCCGCCGGGCGCCAUGCCUGCAGGUCGACUCUAGAAAACAUG”, the binding signal in the assay with PUM1 PUF domain R5-KSG was 2.98 log2 enrichment (interaction score).
In the case of “GGCUAGAACUAGUGGAUCCCCCGGCGCCCGGCGGCUCGAGCCCGGGUAAGUGUAAAUAGUCUGCAUGCCGCCGGGCGCCAUGCCUGCAGGUCGACUCUAGAAAACAUG”, the binding signal with PUM1 PUF domain R6-QHR was 6.41 log2 enrichment (interaction score); with PUM1 PUF domain R6-FWK, 2.07 log2 enrichment (interaction score); with PUM1 PUF domain R6-QWR, 2.53 log2 enrichment (interaction score); in the assay with PUM1 PUF domain R8-KRS, 1.29 log2 enrichment (interaction score).
On to “GGCUAGAACUAGUGGAUCCCCCGGCGCCCGGCGGCUCGAGCCCGGGUAAGUCUAAAUAGUCUGCAUGCCGCCGGGCGCCAUGCCUGCAGGUCGACUCUAGAAAACAUG”, for which the binding signal with PUM1 PUF domain R7-RWP is 4.98 log2 enrichment (interaction score).
Regarding “GGCUAGAACUAGUGGAUCCCCCGGCGCCCGGCGGCUCGAGCCCGGGUAAGUGCAAAUAGUCUGCAUGCCGCCGGGCGCCAUGCCUGCAGGUCGACUCUAGAAAACAUG”, in the assay with PUM1 PUF domain R6-QWR, the binding signal is 2.4 log2 enrichment (interaction score).
In the case of “GGCUAGAACUAGUGGAUCCCCCGGCGCCCGGCGGCUCGAGCCCGGGUAAGCGUAAAUAGUCUGCAUGCCGCCGGGCGCCAUGCCUGCAGGUCGACUCUAGAAAACAUG”, the binding signal in the assay with PUM1 PUF domain R8-KRS is 3.28 log2 enrichment (interaction score).
